Measurements as given in PubChem BioAssay AID485313 (National Center for Advancing Translational Sciences (NCATS), 2010).
The campaign covered roughly 320,000 compounds. About 7,600 (2.4%) were called active. About 3% were inconclusive and are not listed. The call rests on the fitted dose curve; in most records, active means well fitted activation curve with a large enough effect; inconclusive means small, poorly fitted or top-dose-only effect; inactive means no such curve, though single readings can be large or run the other way. The entries come from a sample that favours actives as a whole.

assay: qHTS Assay for NPC1 Promoter Activators; conditions: Huh7 NPC1 promoter luciferase reporter, 24 h; series mostly up to 9.22 µM; activation: at the top concentration; further: nearly all actives have a fitted effect of over 60% in size; on activation: % of control where 0% means no effect
Excerpt: NIH Chemical Genomics Center [NCGC] NIH Molecular Libraries Probe Production centers Network [MLPCN] MLPCN Grant: MH089375-01A1 Assay Submitter (PI): Yiannis A. Ioannou NCGC Assay Overview: Niemann Pick Type C (NPC) is a rare neurodegenerative lipidosis that is characterized by lipid storage in the endosomal/lysosomal system. Treatment modalities for this devastating disease are currently non-existent due to the severe obstacles associated with accessing the central nervous system with proteins or genes. The majority of mutations causing NPC disease are missense mutations that are distributed throughout the length of the NPC1 protein, with the most prevalent being the I1061T allele. Although NPC1 mutant proteins may be functional, they are typically trapped in the ER due to misfolding. […] We have developed and optimized a cell based luciferase reporter assay in 1536 well format for the identification of up-regulators of the mutant NPC1 promoter.
The NPC1 promoter is cloned in front of the luciferase reporter gene, therefore NPC promoter activation results in luciferase expression. Frozen stock of the NPC1 promoter transfected Huh7 cells were obtained from the laboratory of Dr. Yiannis Ioannou (The Mount Sinai School of Medicine, New York, NY). Cells were propagated and maintained at NCGC in medium containing RPMI-1640 supplemented with 10% FBS, 2mM L-glutamine, and 50ug/ml penicillin/streptomycin. Cells were harvested in and plated for assays in OP-MEM I reduced-serum medium supplemented with 10% FBS. The Amplite luciferase reporter gene assay kit was purchased from ABD Bioquest and prepared/stored according to manufacturers recommendations. qHTS Assay Setup: 1.#Dispensed 5ul of Huh7 cells stably expressing NPC1-luciferase at a density of 1500 cells per well 1536-well plates. 2.#Incubate cells at 37C, 5% CO2, and 95% humidity for 2 hours. 3.#Transferred 23nl per well of compound in DMSO solution. 4.#Incubated at 37C, 5% CO2, and 95% humidity for 24 hours. 5.#Dispensed 3ul per well of Amplite reagent(ABD Bioquest) per well. 6.#Incubate at ambient for 10 minutes. 7.#Read using the luminescence protocol on the ViewLux plate reader (Perkin Elmer).
Potency means the concentration at half of the fitted maximal effect.

SMILES | activation | Potency
COc1ccc(OC)c(-c2csc(-c3cccs3)n2)c1 | 9.23% (inactive) | –
CCC(=O)Nc1ccc2nn(-c3ccc(F)cc3)nc2c1 | – | 0.355 µM (active)
N#Cc1nc(Cc2cccc3ccccc23)oc1NCc1ccc2c(c1)OCO2 | -0.949% (inactive) | –
c1ccc(-n2ncc3c(N4CCCC4)ncnc32)cc1 | – | 2.51 µM (active)
O=C(Nc1ccc(F)cc1)c1cc2c(s1)CCCC2 | – | 2.24 µM (active)
Cc1ccc(C)c(NC(=O)c2ccc3nccnc3c2)c1 | 17.9% (inactive) | –
Nc1c(C(=O)NCc2ccccc2)sc2nc3c(cc12)C(=O)CCC3 | 13.2% (inactive) | –
CS(=O)(=O)c1ccc2nc(NC(=O)c3ccc(Cl)nc3)sc2c1 | 1.14% (inactive) | –
O=C(N/N=C/c1ccc([N+](=O)[O-])cc1)c1c[nH]c2ccccc12 | 26.5% (inactive) | –
COc1ccc(NC(=O)C2COc3ccccc3O2)cc1 (stereo not drawn) | – | 2.82 µM (active)
CC(NC(=O)CSc1nc2c(cc1C#N)CN(C)CC2)c1ccccc1 (stereo not drawn) | 0.595% (inactive) | –
CCc1ccccc1NC(=O)[C@@H]1CCC(=O)N1C1OC(=O)c2c1ccc(OC)c2OC (stereo partly drawn) | -0.58% (inactive) | –
Cc1c2cnn(CC(=O)NCCCN3CC(C)CC(C)C3)c(=O)c2c(C)n1Cc1ccc(Cl)cc1 (stereo not drawn) | -0.386% (inactive) | –
CS(=O)(=O)N1CCN(c2cccc(Cl)n2)CC1 | 2.53% (inactive) | –
CC(=O)c1ccc(S(=O)(=O)N2CCC(Oc3ccc(-n4cnnn4)cc3)CC2)cc1 | -3.83% (inactive) | –
CCN(CC(=O)Nc1ccc(C)c(S(=O)(=O)N(C)C)c1)Cc1ccccc1 | 7.28% (inactive) | –
COc1cc(CN2CCC(C(N)=O)CC2)ccc1OCc1ccccc1 | – | 3.98 µM (active)
COc1ccc(NC(=S)N2CCc3cc(OC)c(OC)cc3C2)cc1 | -3.04% (inactive) | –
O=C(NCc1ccccc1CN1CCCC1)C1CCN(S(=O)(=O)c2ccc(Cl)cc2)CC1 | -1.28% (inactive) | –
COc1cccc(OCCOc2cccc(/C=N/n3cnnc3)c2)c1 | – | 3.98 µM (active)
CCn1c(SCC(=O)Nc2ccc3c(c2)OCCO3)nnc1C(C)C | 3.74% (inactive) | –
Cc1c(NS(=O)(=O)c2cc(C(=O)NCCc3ccc(F)cc3)cc(Cl)c2Cl)c(=O)n(-c2ccccc2)n1C | -5.14% (inactive) | –
Cc1c(O)c(C)c2c(c1O)C(=O)C[C@@H](c1ccccc1)O2 | 1.52% (inactive) | –

SMILES | activation | Potency
CCN(C(=O)COC(=O)CCOc1cccc(C)c1)c1c(N)n(Cc2ccccc2)c(=O)[nH]c1=O | -1.56% (inactive) | –
COc1ccc(-c2noc(COc3ccc(Cl)c(C)c3)n2)cc1 | -0.141% (inactive) | –
CC(=O)Nc1cccc(-c2csc(Nc3cccc(C)n3)n2)c1 | – | 0.708 µM (active)
CC(C)CCN1CCC(C)(NC(=O)c2ccccc2)C1=O (stereo not drawn) | 4.78% (inactive) | –
O=C(NC1CCCCCC1)C1CCN(C(=O)c2ccc(Cl)cc2)CC1 | -1.36% (inactive) | –
COc1ccc(Cl)cc1NC(=O)CN(C)C(=O)c1ccc2n[nH]nc2c1 | -2.57% (inactive) | –
C[C@H](NC(=O)C1CC(=O)N(c2ccc3c(c2)OCCO3)C1)C(=O)N1CCC(C(=O)O)CC1 (stereo partly drawn) | -3.35% (inactive) | –
COc1ccc(-c2noc(CN(C)S(=O)(=O)c3ccc(C)cc3)n2)cc1 | 16.4% (inactive) | –
NC(=O)c1cc2ccccc2o/c1=N/NC(=O)c1cccc(F)c1 | 19.3% (inactive) | –
Cc1nnc(C)n1/N=C/c1ccc(C(C)C)cc1 | 0.602% (inactive) | –
O=C(Nc1cccc(NC(=O)c2ccco2)c1)c1cnccn1 | 2.89% (inactive) | –
Cc1ccc(Cl)cc1NC(=O)c1ccccn1 | -2.16% (inactive) | –
N#Cc1c(NC(=O)CCCl)sc2c1CCCCC2 | -1.63% (inactive) | –
Cc1cccc(NC(=O)c2ccc3ccccc3n2)n1 | – | 3.16 µM (active)
Cc1ccc(S(=O)(=O)N(C)C)cc1NC(=O)C(C)OC(=O)c1ccc2ccccc2n1 (stereo not drawn) | -4.07% (inactive) | –
CCOc1ccc(Nc2nc(Cl)nc(N3CCN(c4ccc(OC)cc4)CC3)n2)cc1 | -1.01% (inactive) | –
COc1cccc(NC(=O)COC(=O)/C=C/c2ccco2)c1 | 1.54% (inactive) | –
C[C@H](NC(=O)c1ccccc1Cl)C(=O)OCC(=O)N1CCN(c2ccccc2)CC1 | -0.198% (inactive) | –
Cc1c(NC(=O)CSc2nnc(-c3cccnc3)n2N)c(=O)n(-c2ccccc2)n1C | -4.26% (inactive) | –
Nc1c(N(Cc2ccco2)C(=O)c2cccc(F)c2)c(=O)[nH]c(=O)n1Cc1ccccc1 | 1.11% (inactive) | –
Cc1cccc(-c2noc(CCC(=O)NC3CCCC3)n2)c1 | 12.3% (inactive) | –
Cc1ccc(-c2csc(-c3cc(C)on3)n2)cc1 | 24% (inactive) | –
O=C(c1cc(-c2ccc(O)cc2)on1)N1CCOCC1 | – | 0.891 µM (active)

SMILES | activation | Potency
CCC(=O)N1CCCc2ccccc21 | 0.602% (inactive) | –
Cc1ccc(Nc2nc(-c3ccc(O)cc3O)cs2)nc1 | – | 2 µM (active)
COc1ccc(C(=O)NCC2CCCCC2)cc1S(=O)(=O)N1CCCC1 | -5.34% (inactive) | –
CSc1ncccc1C(=O)Nc1ccc2c(c1)OCO2 | -0.125% (inactive) | –
COc1ccccc1-n1ccnc1SCC(=O)NC(C)(C)C | -0.961% (inactive) | –
Cc1ccccc1NC(=S)NNC(=O)c1cccc(Br)c1 | 6.78% (inactive) | –
Cc1ccc(/C(N)=N/OC(=O)COc2ccc(Cl)c(C)c2)cc1 | -3.15% (inactive) | –
O=C(NC1CCCC1)c1cc(-c2ccccc2)on1 | – | 1.26 µM (active)
COc1ccc2nc(NC(=O)c3ccc(Br)s3)sc2c1 | – | 3.98 µM (active)
COc1ccc(-c2nc(-c3ccccc3)no2)c(OC)c1 | – | 3.55 µM (active)
COc1cc(/C=N\Nc2ccc([N+](=O)[O-])cn2)ccc1OCC(=O)O | 1.45% (inactive) | –
O=C(COc1cccc(-n2cnnn2)c1)NCCC1=CCCCC1 | -1.1% (inactive) | –
CCN1C(=O)C(=O)N(CC(=O)Nc2cc(C)ccc2C)C1=O | 4.28% (inactive) | –
O=C(N[C@@H](Cc1c[nH]c2ccccc12)C(=O)O)OCC1c2ccccc2-c2ccccc21 | -7.22% (inactive) | –
Cc1ccc(S(=O)(=O)N(C)C)cc1NC(=O)c1ccc(-n2cncn2)c([N+](=O)[O-])c1 | -1.61% (inactive) | –
Cc1nc(C)c(-c2csc(NCCc3ccccc3)n2)s1 | 6.54% (inactive) | –
CC(=O)Oc1ccc(-c2cccc(C(=O)N3CCCCC3)c2)cc1 | 19% (inactive) | –
CN1CCN(c2ccc(NC(=O)c3ccc4c(c3)OCCO4)cc2Cl)CC1 | – | 3.55 µM (active)
COc1cc2ccccc2cc1C(=O)Nc1ccccc1C | 27% (inactive) | –
Cc1ccc(S(=O)(=O)Nc2nc(C)cc(N/N=C/c3ccc(O)cc3)n2)cc1 | -0.0493% (inactive) | –
CCOc1ccc(C(O)Cc2nc3ccccc3n2C)cc1 (stereo not drawn) | 27.8% (inactive) | –
NS(=O)(=O)c1ccc(N2C(=O)C3C4CC(C(Br)C4Br)C3C2=O)cc1 (stereo not drawn) | -3.28% (inactive) | –
